Measurements published in PubChem BioAssay (NCATS).
Records with an inconclusive call do not appear. The source made the active and inactive calls. Calls come from the whole dose curve; as a rule, active = well fitted cell-killing curve with a large enough effect; inconclusive = small, poorly fitted or top-dose-only effect; inactive = flat fitted curve, though single readings scatter.

test: qHTS assay to identify small molecule inhibitors of chordoma cells - UCH-2 (AID 1259356); conditions: UCH-2 chordoma viability, CellTiter-Glo ATP luminescence, 48 h; series mostly up to 46.1 µM

Row | SMILES | outcome
1 | O=C(O)c1cc(-c2ccccc2)nc2ccccc12 | inactive
2 | CCCNC(=O)NS(=O)(=O)c1ccc(Cl)cc1 | inactive
3 | CN(C)CCC(c1ccccc1)c1ccccn1 (stereo not given) | inactive
4 | CCN(CC)C(=O)c1ccc(O)c(OC)c1 | inactive
5 | C[N+](C)(C)CCCCCC[N+](C)(C)C | inactive
6 | COC(=O)[C@@H]1[C@H]2C[C@H]3c4[nH]c5ccccc5c4CCN3C[C@@H]2CC[C@@H]1O | inactive
7 | CC(=O)N[C@@H](CS)C(=O)O | inactive
8 | CCN(CC)CCOC(=O)c1ccc(N)cc1 | inactive
9 | CCOC(=O)O[C@]1(C(=O)OCCl)CC[C@@H]2[C@H]3CCC4=CC(=O)C=C[C@]4(C)[C@@H]3[C@@H](O)C[C@@]21C | inactive
10 | OC[C@@H](O)[C@H](O)[C@H](O)[C@@H](O)CO | inactive
11 | Cc1cccc(C)c1OCC(C)N (stereo not given) | inactive
12 | CC1=C(/C=C/C(C)=C/C=C/C(C)=C/C(=O)Nc2ccc(O)cc2)C(C)(C)CCC1 | inactive
13 | COc1ccccc1N1CCN(CCCNc2cc(=O)n(C)c(=O)n2C)CC1 | inactive
14 | CC/C(=C(\c1ccccc1)c1ccc(OCCN(C)C)cc1)c1ccccc1 | inactive
15 | NC(N)=Nc1nc(CSCC/C(N)=N/S(N)(=O)=O)cs1 | inactive
16 | CC(=O)CCCCn1c(=O)c2c(ncn2C)n(C)c1=O | inactive
17 | C[N+]1(C)[C@@H]2CC(OC(=O)[C@H](CO)c3ccccc3)C[C@H]1[C@H]1O[C@@H]12 (stereo not given in full) | inactive
18 | O=C(O)Cc1cccc2ccccc12 | inactive
19 | O=c1[nH]cnc2c1ncn2[C@H]1CC[C@@H](CO)O1 | inactive
20 | C[C@@H](O)[C@H]1C(=O)N2C(C(=O)O)=C(S[C@@H]3CN[C@H](C(=O)N(C)C)C3)[C@H](C)[C@H]12 | inactive
